Measured values as given in paper PMC5540273 (PLoS ONE, 2017).

Tests used:
Conditions in all cases: concentration: 1 μM,replicates: in singlicate; n = 1
[1] = test system: RPS6KA4(Kin.Dom.1-N-terminal)
[2] = test system: RPS6KA4(Kin.Dom.2-C-terminal)
[3] = test system: RPS6KA5(Kin.Dom.1-N-terminal)
[4] = test system: RPS6KA5(Kin.Dom.2-C-terminal)
[5] = test system: T1, RSK1(Kin.Dom.1-N-terminal)
T1 construct: gene RPS6KA1

[6] = test system: T2, RSK1(Kin.Dom.2-C-terminal)
T2 construct: gene RPS6KA1

[7] = test system: T3, RSK2(Kin.Dom.1-N-terminal)
T3 construct: gene RPS6KA3

[8] = test system: T4, RSK2(Kin.Dom.2-C-terminal)
T4 construct: gene RPS6KA3

[9] = test system: T5, RSK3(Kin.Dom.1-N-terminal)
T5 construct: gene RPS6KA2

[10] = test system: T6, RSK3(Kin.Dom.2-C-terminal)
T6 construct: gene RPS6KA2

[11] = test system: T7, RSK4(Kin.Dom.1-N-terminal)
T7 construct: gene RPS6KA6

[12] = test system: T8, RSK4(Kin.Dom.2-C-terminal)
T8 construct: gene RPS6KA6

S6K1 = test system: S6K1
SBK1 = test system: SBK1
SGK2 = test system: SGK2
SGK3 = test system: SGK3
SGK = test system: SGK
SIK2 = test system: SIK2
SIK = test system: SIK
SLK = test system: SLK
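Note: KINOMEscan kinase panel screen.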

Structure (SMILES) | %Inh [1] | %Inh [2] | %Inh [3] | %Inh [4] | %Inh [5] | %Inh [6] | %Inh [7] | %Inh [8] | %Inh [9] | %Inh [10] | %Inh [11] | %Inh [12] | %Inh (S6K1) | %Inh (SBK1) | %Inh (SGK2) | %Inh (SGK3) | %Inh (SGK) | %Inh (SIK2) | %Inh (SIK) | %Inh (SLK)
COc1cc2nccc(Nc3ccc(Oc4ccccc4)cc3)c2cc1OC.Cl [GI261656] | 0% | 0% | 0% | 12% | 2% | 0% | 0% | 0% | 0% | 0% | 0% | 9% | 0% | 0% | 0% | 0% | 0% | 0% | 0% | 26%
CN1CCN(CCNc2nc3cc(Oc4ccc(NC(=O)Nc5cc(C(F)(F)F)ccc5F)cc4)ccc3[nH]2)CC1.Cl.Cl [GW768504] | 5% | 0% | 0% | 1% | 7% | 28% | 0% | 0% | 0% | 8% | 0% | 0% | 0% | 0% | 0% | 0% | 0% | 0% | 0% | 7%
COc1cccc(CNC(=O)NC2CCN(c3ccnc(Nc4cc(OC)c(OC)c(OC)c4)n3)C2)c1 (stereo not shown) [GSK1379765] | 1% | 0% | 0% | 0% | 17% | 0% | 7% | 29% | 22% | 1% | 7% | 3% | 14% | 19% | 4% | 2% | 0% | 0% | 0% | 30%
O=C1NCCc2[nH]c(-c3ccncc3)cc21 | 15% | 92.7% | 0% | 58% | 4% | 35% | 8% | 23% | 16% | 27% | 22% | 25% | 11% | 44% | 27% | 36% | 44% | 34% | 13% | 22%
Cn1ccc2ncnc(Oc3ccc(NC(=O)Nc4cncc(C(F)(F)F)c4)c(Cl)c3)c21 | 0% | 0% | 83% | 6% | 0% | 0% | 0% | 0% | 9% | 0% | 0% | 12% | 0% | 0% | 0% | 0% | 0% | 0% | 0% | 20%
O=C(Nc1ccccc1)c1cccc(Oc2ccc3nccn3n2)c1 | 0% | 10% | 0% | 16% | 0% | 100% | 9% | 46% | 24% | 0% | 5% | 0% | 0% | 5% | 18% | 17% | 0% | 0% | 0% | 9%
CN(c1cccc(CNc2nc(Nc3ccc4c(c3)CC(=O)N4)ncc2C(F)(F)F)c1)S(C)(=O)=O | 48% | 3% | 12% | 20% | 67% | 13% | 87% | 23% | 78% | 27% | 77% | 54% | 42% | 48% | 0% | 2% | 31% | 56% | 25% | 33%
C[C@@H](Oc1cc(-n2cnc3cc(-c4ccncc4)ccc32)sc1C(N)=O)c1ccccc1Cl [GSK479719] | 46% | 0% | 9% | 0% | 11% | 7% | 42% | 4% | 30% | 21% | 25% | 21% | 11% | 19% | 5% | 0% | 0% | 43% | 11% | 99.4%
C[C@@H](Oc1cc(-n2cnc3cc(-c4cnn(C)c4)ccc32)sc1C(N)=O)c1ccccc1Cl [GSK580432] | 82% | 0% | 5% | 6% | 45% | 0% | 60% | 2% | 77% | 0% | 37% | 7% | 0% | 13% | 5% | 0% | 0% | 74% | 65% | 99.7%
CNC(=O)c1ccccc1Nc1nc(Nc2cccc(CS(C)(=O)=O)c2)ncc1C.O=CO [GSK1520489] | 95.7% | 0% | 43% | 0% | 96.5% | 43% | 99.9% | 12% | 99% | 0% | 99.6% | 49% | 85% | 90% | 14% | 42% | 71% | 95% | 99.6% | 99.9%
O=c1[nH]cc(-c2ccc(O)cc2)c2sc(-c3ccncc3)cc12 [GSK1033723] | 0% | 0% | 4% | 21% | 10% | 0% | 0% | 23% | 0% | 3% | 0% | 15% | 0% | 9% | 0% | 2% | 0% | 0% | 0% | 1%
Cc1nnc(-c2ccc3occ(-c4ccc(S(C)=O)cc4)c3n2)o1 (stereo not shown) | 0% | 0% | 9% | 0% | 0% | 14% | 0% | 0% | 0% | 3% | 0% | 15% | 0% | 0% | 0% | 0% | 0% | 59% | 4% | 0%
Cn1ccc2ncnc(Oc3ccc(NC(=O)Nc4cccc(C(F)(F)F)c4)c(F)c3)c21 | 37% | 0% | 0% | 19% | 0% | 0% | 6% | 13% | 0% | 22% | 0% | 2% | 22% | 0% | 0% | 2% | 0% | 3% | 28% | 54%
CN(c1ccc2c(c1)nc(NCc1ccc(F)cc1)n2C)c1ccnc(Nc2ccc(CS(C)(=O)=O)cc2)n1.Cl [GW813244] | 12% | 0% | 0% | 4% | 0% | 32% | 31% | 0% | 9% | 28% | 16% | 0% | 11% | 10% | 18% | 0% | 17% | 39% | 0% | 61%
COc1ccc(Nc2nccc(N3CCC(NC(=O)c4cccc(C#N)c4)C3)n2)cc1 (stereo not shown) [GSK1379730] | 15% | 0% | 5% | 0% | 0% | 0% | 0% | 18% | 0% | 2% | 0% | 0% | 0% | 6% | 0% | 0% | 0% | 0% | 18% | 30%
CC(C(=O)NC1CCN(c2ccnc(Nc3ccc(F)cc3)n2)C1)c1ccc(Cl)cc1 (stereo not shown) [GSK1379713] | 6% | 5% | 0% | 0% | 0% | 0% | 0% | 17% | 0% | 0% | 0% | 0% | 0% | 7% | 0% | 0% | 0% | 0% | 0% | 17%
O=C(Nc1ccc(Oc2ccc3nc(NC(=O)C4CC4)cn3n2)c(F)c1)c1cccn(-c2ccccc2)c1=O | 50% | 0% | 0% | 9% | 0% | 0% | 0% | 28% | 0% | 0% | 0% | 0% | 0% | 0% | 0% | 0% | 0% | 8% | 59% | 0%
CC(=O)Nc1ccc(-c2cc3ncnc(SCC(=O)O)c3s2)cc1 | 6% | 47% | 0% | 15% | 0% | 25% | 0% | 0% | 14% | 19% | 13% | 18% | 0% | 22% | 0% | 39% | 0% | 24% | 6% | 18%
Nc1nccc(-c2ccc3c(N)n[nH]c3c2)n1 [GSK1034945] | 0% | 81% | 7% | 62% | 4% | 32% | 29% | 22% | 31% | 1% | 59% | 24% | 1% | 25% | 4% | 24% | 0% | 0% | 0% | 25%
O=C(Nc1cccc(C(F)(F)F)c1)c1cccc(Oc2ccc3nccn3n2)c1 | 9% | 0% | 8% | 0% | 25% | 0% | 10% | 48% | 23% | 68% | 23% | 22% | 2% | 35% | 15% | 14% | 9% | 0% | 0% | 10%
